PLK1 PBD inh: inhibitors of human PLK1 polo-box domain binding; P53350; Plk1 PBD binding of FITC phosphopeptide, fluorescence polarization; Potency, µM, inactives show max response, negative = inhibition, hits mostly inhibitors; 2.8% of 360,000 active; note: potency is the fitted concentration of half-maximal effect; series mostly up to about 57 µM; % is set by controls: 0 for no effect and ±100 for the full control effect; nearly all actives have a fitted effect of over 65% in size
uPA surface inh: inhibitors of cell surface uPA generation; Potency, µM (highest dose often 38.3 µM), for the others: top-dose activity change, negative = inhibition, usual class: inhibitors; 0.31% of 330,000 active; cell surface uPA generation assay, qHTS; active = well fitted inhibition curve with a large enough effect; inconclusive = small, poorly fitted or top-dose-only effect; inactive = no such curve, though single readings can be large or run the other way; tested in mouse RAW 264.7 cells; note: potency is the fitted concentration of half-maximal effect; % is set by controls: 0 for no effect and ±100 for the full control effect; nearly all actives have a fitted effect of over 55% in size
VDR inhibitor: inhibitors of human vitamin D receptor; P11473; Potency, µM, for the others: max response, negative = inhibition, actives largely listed as inhibitors; 0.93% of 400,000 active; VDR-SRC2-3 peptide fluorescence polarization, 2 h; note: potency is the fitted concentration of half-maximal effect; % is set by controls: 0 for no effect and ±100 for the full control effect
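Inhibition of the VDR/SRC2-3 peptide interaction is quantified by fluorescence polarization. Compounds (23 nl, pintool) incubate with the reagents for 2 hours at ambient room temperature.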
TSHR antag: blocks TSH signaling through the human TSH receptor; TSHR-expressing cells, TSH-stimulated cAMP HTRF, 2 h; hits give low values; activity change, negative = inhibition, % at 11.5 µM; 0.2% of 330,000 active; AID 504810;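 active = activity change below a set negative limit, meaning inhibition stronger than a set level, cut at about -70% in these data; inconclusive = activity change between two set negative limits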; note: % is set by controls: 0 for no effect and ±100 for the full control effect
Target sequence (P16473 whole entry, looked up): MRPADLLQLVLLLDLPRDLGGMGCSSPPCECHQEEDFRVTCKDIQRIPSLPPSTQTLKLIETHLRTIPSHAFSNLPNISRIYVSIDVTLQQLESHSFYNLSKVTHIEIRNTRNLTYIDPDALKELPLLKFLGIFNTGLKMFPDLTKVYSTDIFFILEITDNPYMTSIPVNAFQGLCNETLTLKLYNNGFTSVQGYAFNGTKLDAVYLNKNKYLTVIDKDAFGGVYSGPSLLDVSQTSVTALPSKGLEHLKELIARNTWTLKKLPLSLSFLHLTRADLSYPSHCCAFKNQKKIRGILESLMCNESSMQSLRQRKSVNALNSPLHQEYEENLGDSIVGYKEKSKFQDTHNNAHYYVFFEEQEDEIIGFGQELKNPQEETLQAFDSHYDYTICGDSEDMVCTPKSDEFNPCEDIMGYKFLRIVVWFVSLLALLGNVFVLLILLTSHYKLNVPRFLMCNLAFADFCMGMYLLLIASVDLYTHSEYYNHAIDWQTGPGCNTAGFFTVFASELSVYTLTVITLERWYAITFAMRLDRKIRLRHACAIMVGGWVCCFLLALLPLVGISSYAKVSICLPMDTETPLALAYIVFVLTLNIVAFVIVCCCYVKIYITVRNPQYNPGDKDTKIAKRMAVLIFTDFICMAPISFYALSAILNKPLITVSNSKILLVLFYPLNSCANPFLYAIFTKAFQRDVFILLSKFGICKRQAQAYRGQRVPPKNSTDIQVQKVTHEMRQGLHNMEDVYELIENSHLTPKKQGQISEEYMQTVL
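TSHR-expressing cells, 200/well, pre-treated with compound, then stimulated with EC80 TSH (4nM final) for 2 hours at 37 deg C. cAMP measured by competitive HTRF: anti-cAMP cryptate antibody in lysis buffer plus cAMP-d2, read after 30 minutes at room temperature.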
TSG101-PTAP inh: blocks PTAP/TSG101 interaction to inhibit HIV-1 budding; Q99816; Fluorescence polarization, FITC-PTAP peptide / Tsg101 binding; Potency, µM (highest dose often 115 µM), inactives show top-dose activity change, negative = inhibition, usual class: inhibitors; 340,000 tested, under 10 active; AID 493005; active = well fitted inhibition curve with a large enough effect in the main read-out, with a control signal flat, not every such curve was filed as active; inconclusive = small, poorly fitted or top-dose-only effect, or effect the other way, or a change in a side signal; inactive = no such curve, though single readings can be large or run the other way; note: potency is the fitted concentration of half-maximal effect; % of control where 0% means no effect
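FP read-out: FITC-PTAP peptide, 50 nM final, binding Tsg101 binding domain, 10 uM final; 20 min, r.t.; 10 mM HEPES pH 7.5, 0.15 M NaCl, 0.01% Tween 20, 3 mM EDTA, 0.1 mM TCEP.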
* = called active by the depositor; ? = inconclusive; nt = no result shown; ! = repeats disagree. This is a sample that favours compounds with a hit; in the whole collection about 3.1% have one here. Unless noted, calls come from the whole dose curve; as a rule, active = well fitted curve in the direction sought with a large enough effect; inconclusive = small, poorly fitted or top-dose-only effect, or another doubt; inactive = no such curve, though single readings can be large; an effect the other way counts as inactive or inconclusive.

SMILES	PLK1 PBD inh	uPA surface inh	VDR inhibitor	TSHR antag	TSG101-PTAP inh
CC(=O)Nc1ccc(NC(=O)CCn2nnc3ccccc32)cc1	19µM*	2%	?	-10	-2%
COc1ccc(NC(=O)CN2C(=O)CSC(C)C2=O)cc1 (centres undefined)	21µM*	0%	-29%	-2	-7%
Cc1ccc(NC(=O)C(Cc2c[nH]c3ccccc23)NC(=O)OC(C)(C)C)c(C)c1 (centres undefined)	nt	nt	1%	nt	nt
Cc1ccc(Cl)cc1N1CCN(C(=O)C2CCC(=O)N(C3CCCCCC3)C2)CC1 (centres undefined)	-21%	4%	14%	-24	0%
CCC1(C)Cc2c(sc3nn[nH]c(=O)c23)CO1 (centres undefined)	21µM*	nt	-18%	-8	0%
COc1ccc2nc(N3C(=O)C(O)=C(C(=O)c4ccco4)C3c3ccc(C)o3)sc2c1 (centres undefined)	19µM*	2%	?	19	-9%
CC1(C(=O)NCc2cccc3ccccc23)CCN1Cc1cc2ccccc2o1 (centres undefined)	-6%	nt	nt	nt	nt
CCn1c(O)c(C=Nc2ccccc2)oc1=S	27µM*	1%	5%	-5	0%
Cc1cn([C@H]2C[C@H](O)[C@@H](/C=C/C(=O)NCc3ccco3)O2)c(=O)[nH]c1=O	4%	nt	nt	nt	nt
O=C(COC(=O)c1c2c(nc3ccccc13)/C(=C\c1ccco1)CC2)NC1CCCC1	9.5µM*	?	-18%	nt	-6%
CC1=C(C(=O)N(C(C)C)C(C)C)CC(CC(=O)NC2CCCCC2)C(=O)N1Cc1ccc(C(C)(C)C)cc1 (centres undefined)	-8%	nt	nt	nt	nt
CCOc1cc(C(=O)Nc2ccc(NC(=O)c3cc4ccccc4o3)c(OC)c2)cc(OCC)c1OCC	nt	nt	1%	nt	nt
COc1ccc(/C=N/NC(=O)/C(=C/c2ccccc2)CCO)cc1	27µM*	2%	?	9	-3%
CCOc1ccc(C2NC(=O)c3ccccc3O2)cc1OC (centres undefined)	-8%	5%	11%	?	-2%
CCc1cc2c(SCC(=O)O)ncnc2s1	-10%	nt	13%	-10	-7%
CC(=O)c1c[nH]c(C(=O)NCc2ccccc2Cl)c1	-7%	10%	1%	-6	-4%
O=C(COc1ccccc1Br)N1CCN(C(=O)c2ccco2)CC1	-5%	1%	-6%	-4	-1%
O=C1C2C(C(=O)N1CC1CCCO1)C1C=CC2C12CC2 (centres undefined)	-5%	8%	7%	nt	-1%
O=C(NCc1ccncc1)[C@@H]1CCCN1C(=O)[C@H]1CCCN1C(=O)c1cccc2ccccc12	-2%	nt	nt	nt	nt
O=C(CSC1=Nc2ccccc2C2=NC(Cc3ccccc3)C(=O)N12)Nc1cccc(Cl)c1 (centres undefined)	nt	nt	4%	nt	nt
O=[N+]([O-])c1cc(C(F)(F)F)cc([N+](=O)[O-])c1NN=C1CCCCC1	?	-1%	50µM*	-1	?
Cc1ccccc1-c1ccc2ncnc(N3CCOCC3)c2c1	nt	nt	56µM*	nt	nt
c1ccc2c(c1)SCc1c-2[nH]c2ccccc12	nt	nt	10µM*	nt	nt
CCOC(=O)CCCN1C(=O)CCn2nc(-c3cn(C)c4ccccc34)cc21	nt	nt	19%	nt	nt
Cc1cc(Br)cc(C)c1OCC(=O)Nc1ccc(S(=O)(=O)Nc2ncccn2)cc1	nt	nt	3%	nt	nt
SMILES	PLK1 PBD inh	uPA surface inh	VDR inhibitor	TSHR antag	TSG101-PTAP inh
O=C(NN=C1CCCCCC1)c1cc(-c2ccccc2)nc2ccccc12	3µM*	-10%	-25%	-9	-8%
COc1ccc(-c2cc(C(=O)Nc3sc4c(c3C#N)CCCC4)c3ccccc3n2)cc1	-11%	-4%	-13%	-11	-5%
O=C(CSc1nnc(-c2cccnc2)n1-c1ccc(F)cc1)NCc1ccc2c(c1)OCO2	12µM*	-4%	-5%	3	-2%
Cc1nn(-c2ccccn2)c2c1C(=O)C(Br)CC2 (centres undefined)	3µM*	-1%	18µM*	-2	-1%
COc1cc(C2CC(=O)N(c3ccc(C)c(Cl)c3)C3=C2C(=O)OC3)cc(OC)c1OC (centres undefined)	nt	nt	-23%	nt	nt
CCN(CC)S(=O)(=O)c1ccc(/C=C/C(=O)NC2CCCCC2)cc1	0%	1%	-15%	10	-1%
COc1cc(C(=S)N2CCC(C(N)=O)CC2)ccc1O	27µM*	1%	-22%	0	-1%
CNCc1ccccc1Sc1cc(O)ccc1O	5.3µM*	-14%	35µM*	-4	-1%
Cc1nnc(SCC2=C(C(=O)O)N3C(=O)C(NC(=O)Cn4nc(C(F)F)cc4C)C3SC2)s1 (centres undefined)	?	1%	-36%	2	0%
c1ccc(-c2nn3c(Cn4nnc5ccccc54)nnc3s2)nc1	27µM*	nt	-15%	9	-16%
O=C1C2C3C=CC(CO)(O3)C2C(=O)N1c1ccccc1-c1ccccc1 (centres undefined)	7.5µM*	?	-100%	-73*	0%
CCOc1ccc(NC(=O)Cn2cc(C(=O)c3ccc(F)cc3)c(=O)c3cc4c(cc32)OCCO4)cc1	nt	nt	0%	nt	nt
Cc1ccc2c(c1)cc(CN(Cc1cccs1)C(=O)c1ccco1)c1nnnn12	8.4µM*	-5%	?	-13	-5%
COc1ccc(C(=O)CCN2CCN(c3ccc(OC)cc3)CC2)cc1	-24%	-11%	?	9	0%
COc1ccc2c(c1)CC(C(=O)NCc1ccc(F)cc1)CO2 (centres undefined)	nt	nt	-9%	nt	nt
CCOc1ccc(NC(=O)C(=O)NCCN2CCN(S(=O)(=O)c3ccc(C)cc3)CC2)cc1	-5%	0%	-22%	-6	0%
Cc1n[nH]c(C)c1Sc1ccccc1[N+](=O)[O-]	-2%	13%	2%	-2	-2%
Cc1ccc(S(=O)(=O)N(Cc2cc3ccc(C)cc3[nH]c2=O)c2ccccc2)cc1	34µM*	-3%	-15%	2	0%
Cc1ccc(S(=O)(=O)/N=C2/C=C(Sc3ncn[nH]3)C(=O)c3ccccc32)c(C)c1	nt	nt	nt	-21	nt
N#Cc1c(N)nc(SCC(=O)OCc2ccccc2)c(C#N)c1-c1ccco1	-1%	4%	6%	-78*	-3%
CCOc1ccc(NC(=O)CC2C(=O)N(CC)C(=S)N2CCN2CCOCC2)cc1 (centres undefined)	27µM*	-5%	-24%	30	-1%
CCc1c(C)c2cc3c(c(C)c2oc1=O)OCN(CCc1ccccc1F)C3	nt	nt	11%	nt	nt
CC(=O)Nc1ccc(Oc2cc(NC(C)=O)cc([N+](=O)[O-])c2)cc1	7.5µM*	-1%	?	-7	0%
O=C(CSc1nc2ccccc2nc1Cc1ccccc1)NCc1ccccc1Cl	nt	nt	4%	nt	nt
O=C(CSc1nc2cccnc2n1Cc1ccccc1)N1CCCC1	30µM*	2%	?	13	4%
COc1ccc(N(C(C)C(=O)NN=C2CCCCCCC2)S(C)(=O)=O)cc1 (centres undefined)	27µM*	2%	-7%	14	-2%
